Among all 360,000 compounds or so, about 8,200 (2.3%) were called active. No stated cut-off is given here; in the data, active means inhibition above about 27%; inactive means the rest. The full list was thinned out, with actives kept by preference.
biological target: Fructose-bisphosphate aldolase (Mycobacterium tuberculosis (strain ATCC 25618 / H37Rv)) (UniProt P9WQA3); experiment: Mtb FBA enzyme inhibitors, primary screen, biochemical, fluorescence, strain H37Rv (AID 588726);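 further: 0% = vehicle and 100% = reference inhibitor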; settings: purified M. tuberculosis FBA, fluorescence read-out, at 1 µM, hits give high values
Sequence (P9WQA3 whole entry, looked up): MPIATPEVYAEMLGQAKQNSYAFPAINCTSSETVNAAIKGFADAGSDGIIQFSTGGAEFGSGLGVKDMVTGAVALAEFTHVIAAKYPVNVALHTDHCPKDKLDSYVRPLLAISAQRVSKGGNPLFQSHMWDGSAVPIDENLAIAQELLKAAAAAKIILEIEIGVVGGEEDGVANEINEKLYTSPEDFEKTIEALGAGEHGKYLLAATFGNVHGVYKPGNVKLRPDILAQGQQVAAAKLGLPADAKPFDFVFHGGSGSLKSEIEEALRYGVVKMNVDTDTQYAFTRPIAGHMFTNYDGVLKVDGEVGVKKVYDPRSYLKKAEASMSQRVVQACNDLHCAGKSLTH

Row | Compound | inhibition
1 | CCN(C(=O)COC(=O)C1CCN(S(=O)(=O)c2ccc(C)c(C)c2)CC1)C1CCS(=O)(=O)C1 (centres undefined) | 4.31% (inactive)
2 | O=C(Cc1ccccc1)N1N=C(c2ccncc2)CC1(O)C(F)(F)F (centres undefined) | -4.28% (inactive)
3 | Cc1c(C)c2ccc(OCC(=O)N3CCC(C(=O)O)CC3)c(C)c2oc1=O | 119% (active)
4 | Cc1cc(C)c2c(n1)nn1c(-n3ccnc3)cc(C)nc21 | 27.6% (active)
5 | COc1ccc(-c2cc(C(=O)Nc3ccccc3O)c3ccccc3n2)cc1 | 28.8% (active)
6 | COC(=O)c1ccc(C)c(NC(=O)Cn2c(C)csc2=O)c1 | -1.21% (inactive)
7 | CCOC(=O)/C=C/C(=O)OCC(=O)NC(c1ccccc1)c1ccccc1 | 1.96% (inactive)
8 | COc1ccccc1N(CC(=O)N/N=C(\C)c1ccccc1O)S(=O)(=O)c1ccc(C)cc1 | 2.36% (inactive)
9 | COc1ccc(CNC(=O)c2c[nH]c3c(OC)cc(OC)cc3c2=O)cc1 | 34.8% (active)
10 | CCN(C(=O)COC(=O)c1ccc(COc2ccc3c(C)cc(=O)oc3c2)cc1)C1CCS(=O)(=O)C1 (centres undefined) | 44.6% (active)
11 | COc1ccc(C)cc1S(=O)(=O)NCCc1ccccc1 | -6.6% (inactive)
12 | O=C(c1ccccc1[N+](=O)[O-])N1CCC2(CC1)OCCO2 | 0.71% (inactive)
13 | COc1ccc([C@H]2N[C@]3(CCCN(Cc4ccco4)C3=O)[C@H]3C(=O)N(C)C(=O)[C@@H]23)cc1 | -1.27% (inactive)
14 | C=CCn1c(CCNC(=O)c2ccccc2F)nnc1SCC(=O)Nc1ccc(OC)cc1 | 43.4% (active)
15 | Cc1nc2nc(SCC(=O)Nc3cccc(F)c3)[nH]c2cc1Br | -2.16% (inactive)
16 | CC(C)(C)OC(=O)NNc1c2ccccc2nc2ccccc12 | 74.1% (active)
17 | COCCCNC(=O)CC1C[C@H](C(=O)N2CCCCC2)[C@@]2(CCc3ccccc3)c3[nH]c4ccccc4c3CCN2C1=O (some centres undefined) | 0.45% (inactive)
18 | COc1ccc(C(=O)NCC2CCCN2S(=O)(=O)c2cccs2)cc1OC (centres undefined) | 2.94% (inactive)
19 | CCCCN1CC(COc2ccccc2)Oc2cccc(F)c2S1(=O)=O (centres undefined) | -2.92% (inactive)
20 | CCN(CC(=O)NCc1cccs1)c1nnnn1-c1ccccc1 | -0.27% (inactive)
21 | CC(C)n1c(CN2CCN(Cc3ccccc3)CC2)nc2ccccc21 | 3.41% (inactive)
22 | CCCc1cc(=S)n2c([nH]c3ccccc32)c1C#N | 14.3% (inactive)

Row | Compound | inhibition
23 | COc1ccc(CCN(Cc2cc3cccc(C)c3[nH]c2=O)C(=O)N2CCCC2)cc1OC | 0.64% (inactive)
24 | CCc1cc(=O)oc2c(C)c(OCC(=O)NCCN3CCOCC3)ccc12 | 18% (inactive)
25 | CN(CC(=O)NCCc1ccccn1)S(=O)(=O)c1ccc(Cl)cc1 | -1.58% (inactive)
26 | CCOC(=O)N1CCN(C(=O)c2ccc3c(c2)N(Cc2ccc(C)cc2)CCS3)CC1 | 7.61% (inactive)
27 | O=C(O)c1ccc(-n2nc(-c3ccccc3)c3ccccc3c2=O)cc1 | 2.23% (inactive)
28 | C=CC(=O)Nc1ccc(Nc2ccnc(Nc3ccc(N4CCN(C)CC4)cc3)n2)cc1 | 3.07% (inactive)
29 | COc1ccc(CNC(=O)COc2ccccc2C(=O)c2cnn(-c3ccccc3)c2)cc1OC | 6.29% (inactive)
30 | Cc1nc2ccccc2cc1O | 116% (active)
31 | O=C(CNS(=O)(=O)c1ccc2ccccc2c1)Nc1ccc(F)c(F)c1F | 1.83% (inactive)
32 | CCCC1NC(=S)NC(C)=C1C(C)=O (centres undefined) | 2.16% (inactive)
33 | CN(C)S(=O)(=O)c1cccc(NC(=S)N/N=C/C(=O)c2ccccc2)c1 | -3.5% (inactive)
34 | O=C(Nc1ccccc1Cl)/C(Cl)=C(\Cl)S(=O)c1ccccc1 (centres undefined) | -3.21% (inactive)
35 | COc1cccc2cc(C(=O)N(C)C)c(=O)oc12 | -1.37% (inactive)
36 | CC(=O)N1CCN(C(=O)c2cc(-c3ccc(Cl)s3)nc3ccccc23)CC1 | 83.4% (active)
37 | COC(=O)c1cc(C(=O)NC(C)C2CC3CCC2C3)cc([N+](=O)[O-])c1 (centres undefined) | 6.2% (inactive)
38 | CC(=O)NN1C(=O)c2ccccc2NC1c1ccccc1 (centres undefined) | 37.3% (active)
39 | CSc1nnc(-c2ccc(C(F)(F)F)cn2)o1 | 7.82% (inactive)
40 | COc1ccc2c3c(c(=O)oc2c1OCC(=O)C(C)(C)C)CCCC3 | 63.3% (active)
41 | CCOc1ccc(C(=O)NC(=S)Nc2ccc(N3CCOCC3)c(Cl)c2)cc1[N+](=O)[O-] | 11% (inactive)
42 | COc1ccc(OC)c2[nH]c(=O)c(CCNC(=O)C(=O)c3c[nH]c4ccccc34)cc12 | -5.42% (inactive)
43 | COCc1c(N)c(C)nc(Cl)c1C#N | 7.26% (inactive)
44 | O=C(NCC(=O)N1CCN(c2ccccc2O)CC1)c1ccc2ccccc2c1 | 1.15% (inactive)

Row | Compound | inhibition
45 | O=C(COc1ccc2ccc(=O)oc2c1)NCC(O)c1ccccc1 (centres undefined) | 15.9% (inactive)
46 | O=C(CSc1nnc(-c2ccco2)o1)NCC(=O)c1ccccc1 | -1.17% (inactive)
47 | COc1cc(/C=C/C(=O)O)cc(S(=O)(=O)Nc2ccccc2C(=O)NCCc2ccccc2)c1OC | 0.65% (inactive)
48 | CCC(=O)Nc1ccc(-c2ccc(N3CCCCC3)nn2)cc1 | 4.9% (inactive)
49 | CCOc1ccccc1C1CC(c2ccc(Cl)cc2)Nc2nc(N)nn21 (centres undefined) | 4.25% (inactive)
50 | COc1cc(OC)cc(-c2c(-c3cccs3)c3cc(-c4ccc(OC)nc4)ccc3n2C)c1 | 1.28% (inactive)
51 | COc1cccc(N2CCN(c3ccc4nnc(CCC(=O)N5CCN(C)CC5)n4n3)CC2)c1 | 1.71% (inactive)
52 | CC(C)CCNc1nc(N2CCCC2)c2c(c1C#N)CCN(C)C2 | 4.23% (inactive)
53 | COc1ccc(C)cc1NC(=O)c1[nH]c(C)c(C(C)=O)c1C | 0.08% (inactive)
54 | CC(=O)c1cccc(NC(=O)COc2ccc(S(=O)(=O)N3CCOCC3)cc2)c1 | -1.21% (inactive)
55 | Cc1nc2ccccc2nc1CC(O)(c1ccccc1)c1ccccc1 | 0.56% (inactive)
56 | CC(C)C(=O)Nc1ccc2c3c(cccc13)CC2 | -0.4% (inactive)
57 | CC1CCCN(C(=O)c2cc(-c3ccco3)nc3ccccc23)C1 (centres undefined) | 114% (active)
58 | COc1ccc(C2=NN(c3ccccc3)C(c3cccs3)C2)cc1 (centres undefined) | 113% (active)
59 | Cc1ccc(S(=O)(=O)NCc2ccc(C(=O)NC3CCC(C)CC3)cc2)cc1 (centres undefined) | -7.12% (inactive)
60 | O=C(COc1ccccc1Cl)N1CCCCCCC1 | 3.37% (inactive)
61 | CCCS(=O)(=O)N1CCN(C(=O)c2cccs2)CC1 | 3.16% (inactive)
62 | CCN(C(=O)Cc1c(C(=O)O)n(CC)c2ccccc12)c1ccccc1C | 0.97% (inactive)
63 | NC(=O)CCN1CCN(S(=O)(=O)/C=C/c2ccccc2)CC1 | 1.59% (inactive)
64 | O=C(NCCCN1CCOCC1)c1cnn2c(-c3ccccc3)cc(-c3ccccc3)nc12 | 34.3% (active)
